Measured values reported in PubChem BioAssay (NCI).
The panel holds about 83,000 compounds, 20% with a hit somewhere; the sample as a whole holds those more often.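 Percent growth is the endpoint: 0 to 100 indicates growth inhibition (40 means 60% inhibition), 0 means no net growth, and negative values indicate cell death.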 Values without a mark were called inactive. Activity calls are given as the source filed them. The calls were made as follows: active = growth percent below 10; inactive = the rest.

Legend:
Test in all cases: NCI-60 one-dose screen, 48 h (100 = growth as untreated, 0 = no growth, -100 = all killed)
Settings in all cases: 10 µM unless noted
SK-MEL-2 melanoma = test system: SK-MEL-2 melanoma
EKVX NSCLC = test system: EKVX NSCLC
SN12C renal = test system: SN12C renal
UO-31 renal = test system: UO-31 renal
TK-10 renal = test system: TK-10 renal
ACHN renal = test system: ACHN renal
CAKI-1 renal = test system: CAKI-1 renal
A498 renal = test system: A498 renal
CCRF-CEM leukemia = test system: CCRF-CEM leukemia
MOLT-4 leukemia = test system: MOLT-4 leukemia
SR leukemia = test system: SR leukemia
RPMI-8226 leukemia = test system: RPMI-8226 leukemia
OVCAR-8 ovarian = test system: OVCAR-8 ovarian
OVCAR-5 ovarian = test system: OVCAR-5 ovarian
OVCAR-4 ovarian = test system: OVCAR-4 ovarian
SK-OV-3 ovarian = test system: SK-OV-3 ovarian
OVCAR-3 ovarian = test system: OVCAR-3 ovarian
HS 578T breast = test system: HS 578T breast
NCI/ADR-RES ovarian = test system: NCI/ADR-RES ovarian
IGROV1 ovarian = test system: IGROV1 ovarian

SMILES	growth (SK-MEL-2 melanoma)	growth (EKVX NSCLC)	growth (SN12C renal)	growth (UO-31 renal)	growth (TK-10 renal)	growth (ACHN renal)	growth (CAKI-1 renal)	growth (A498 renal)	growth (CCRF-CEM leukemia)	growth (MOLT-4 leukemia)	growth (SR leukemia)	growth (RPMI-8226 leukemia)	growth (OVCAR-8 ovarian)	growth (OVCAR-5 ovarian)	growth (OVCAR-4 ovarian)	growth (SK-OV-3 ovarian)	growth (OVCAR-3 ovarian)	growth (HS 578T breast)	growth (NCI/ADR-RES ovarian)	growth (IGROV1 ovarian)
CC1(C)CC(=O)c2c(nn(-c3ccc(Br)cc3)c2-c2cn(-c3ccccc3)nc2-c2cccnc2)C1	98.1%	92.5%	92.7%	65.4%	140%	93.4%	66.5%	98.5%	94.4%	81.5%	112%	72.5%	97.6%	106%	84.5%	82.5%	99.7%	98.1%	94%	
CN1CCN(CCOc2ccc(-c3cnc4c(-c5cccc(F)c5F)cnn4c3)cc2)CC1	99.9%	78.6%	90.3%	80.8%	-64.2% (active)	-22.7% (active)	-8.23% (active)	95.4%	-13.3% (active)	80.5%	-1.72% (active)	-30.5% (active)	4.29% (active)	116%	-49.8% (active)	108%		103%	8.9% (active)	
O=C(Nc1ccccc1N1CCCC1=O)c1oc2ccc(F)cc2c1-c1cnn(-c2ccccc2)c1	72.8% [50 µM]	58.3% [50 µM]	48.5% [50 µM]	9.1% [50 µM] (active)	95.4% [50 µM]	46% [50 µM]	35.7% [50 µM]	29.2% [50 µM]	56.6% [50 µM]	37% [50 µM]	61.6% [50 µM]	32.3% [50 µM]		87.8% [50 µM]	57.6% [50 µM]	56.5% [50 µM]	72.4% [50 µM]	41.4% [50 µM]		65.7% [50 µM]
CCN(CC)CCCN1C(=O)c2c(c(C)c3c(oc4ccc(OC)cc43)c2C)C1=O	108%	105%	100%	64.5%	110%	42.8%	92.6%	99.1%	93.9%	96.4%	102%	99.3%	93.3%	114%	117%	109%	108%	99.2%	95.7%	
CC1C=CC(OC(=O)C(C)(O)CCC(O)(C(=O)OC2CC(O)C(C(C)C)CC2(C)O)C(C)C)(C(C)C)CC1 (stereo unspecified)	-81.6% [4.63 µM] (active)	-73.6% [4.63 µM] (active)	-62.4% [4.63 µM] (active)	-99.6% [4.63 µM] (active)	-86.1% [4.63 µM] (active)	-93.8% [4.63 µM] (active)	-97.3% [4.63 µM] (active)	-92.3% [4.63 µM] (active)	-31.8% [4.63 µM] (active)	-46.4% [4.63 µM] (active)	-24.7% [4.63 µM] (active)	-39.7% [4.63 µM] (active)		-85.3% [4.63 µM] (active)	-90.5% [4.63 µM] (active)	-91.5% [4.63 µM] (active)	-94.3% [4.63 µM] (active)	22.4% [4.63 µM]		-70.6% [4.63 µM] (active)
Nc1nc(NC(=O)Nc2ccc(C(=O)O)cc2)nn1-c1ccc(S(N)(=O)=O)cc1	110%	105%	89.5%	80.7%	106%	99.6%	90.3%	90.6%	99.4%	93.1%	99.5%	102%	86.8%	95.9%	103%	107%	95.7%	88.1%	103%	
Nc1[nH]c(=S)nc2oc(-c3ccccc3)c(-c3ccccc3)c12	101%	98%	97.5%	86.9%	114%	101%	109%	90.8%	119%	107%	93.8%	99.8%	101%	98.2%	97.2%	103%	102%	91.1%	98.9%	
O=C(CCCCCNC(=O)c1cc(=O)c(O)co1)Nc1ccccc1	105%	98.1%	110%	83.9%	93.6%	102%	95.3%	96%	95.1%	106%	101%	95.7%	104%	102%	110%	118%	109%	108%	102%	
Cn1c2c(c3ccc(Cl)c(Cl)c31)C(C#N)C(C)(C)NC2=O (stereo unspecified)	45.2%	84.9%	93.6%	110%	82.3%	80.1%	63.4%	-14.9% (active)	87.9%	59.4%	66%	72.1%	95.1%	77.7%	89.6%	105%	71.3%	34.1%	81.6%	
N#Cc1nc(-c2ccccc2)oc1S(=O)(=O)N1CCN(c2ccc(F)cc2)CC1	95.2%	118%	79.4%	80.3%	44.1%	53.8%	62.2%	110%	-31% (active)	-15.7% (active)	-20.3% (active)	36%		102%	107%	109%	51.9%	103%	96.4%	45.6%
CO[C@H]1CC(=O)n2c3ccccc3c3c4c(c5c6ccccc6n1c5c32)C(=O)NC4=O	70.5%	71.8%	65.6%	71.3%	37.3%	68.1%	58.1%	56.2%	78.3%	74.9%	20.8%	88%	37.1%	120%	24.6%	68.1%	56.1%	27.6%	36.2%	
Cc1ccc(Cl)cc1NC(=O)c1sc2nc3c(cc2c1N)C(=O)CCC3	64.5%	75.3%	80.6%	83.4%	96.6%	55.9%	41.4%	51.2%	49.2%	84.9%	68.9%	95.1%	90%	94.2%	90.1%	42.4%	22.1%	60.9%	43.8%	
COc1ccc(C2=CN3CC=CC3CC2=O)cc1 (stereo unspecified)	96.2%	87.3%	109%	103%	82.5%	102%	95.8%	111%	106%	96%	94.4%	104%	103%	110%	98.9%	102%	102%	104%	103%	
CCOC(=O)C1=C(C)C(Cl)=N/C1=C\c1[nH]c(Cl)c(C)c1C(=O)OCC	109%	99.5%	100%	86.5%	109%	107%	94.5%	104%	51.9%	80.3%	86.3%	65.1%	99.1%	124%	95.4%	81.8%	116%	103%	104%	
CCN1C(=O)N(CC)C2C1NN=c1s/c(=C3\C(=O)N(CC(C)C)c4ccccc43)c(=O)n12 (stereo unspecified)	56%	53.7%	27.5%	32.1%	70.2%	31%	31.6%	9.64% (active)	11.6%	19.6%	17.7%	17.5%	9.28% (active)	30.3%	44.6%	45.1%	5.65% (active)	18%	5.71% (active)	
O=C(/C=C/c1ccccc1)c1ccc(Nc2nc(Nc3ccc(F)cc3)nc(Nc3ccc(Cl)cc3)n2)cc1	92%	79.2%	99.6%	82%	106%	93.1%	87.4%	94.5%	26.3%	83.6%	78.2%	-9.92% (active)	58.4%	102%	90.8%	103%	80.2%	99.7%	76.7%	
